# The source made the active and inactive calls.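 How the source made its calls: active means inhibition above about 23% in any of six single-dose repeats (limit read from the data); inactive means the rest.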
# Molecular target: Intestinal-type alkaline phosphatase (Homo sapiens) (UniProt P09923)
# Assay: human IAP inhibitors, confirmation, biochemical, luminescence, single concentration, uHTS hits (AID 434927);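 further: plate controls were DMSO wells with enzyme for no effect and wells lacking enzyme for full effect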
# Details: purified human IAP, CDP-Star luminescence, 30 min; at 8.3 µM; active compounds read high
# Sequence of Intestinal-type alkaline phosphatase (Homo sapiens) (P09923 whole entry, looked up): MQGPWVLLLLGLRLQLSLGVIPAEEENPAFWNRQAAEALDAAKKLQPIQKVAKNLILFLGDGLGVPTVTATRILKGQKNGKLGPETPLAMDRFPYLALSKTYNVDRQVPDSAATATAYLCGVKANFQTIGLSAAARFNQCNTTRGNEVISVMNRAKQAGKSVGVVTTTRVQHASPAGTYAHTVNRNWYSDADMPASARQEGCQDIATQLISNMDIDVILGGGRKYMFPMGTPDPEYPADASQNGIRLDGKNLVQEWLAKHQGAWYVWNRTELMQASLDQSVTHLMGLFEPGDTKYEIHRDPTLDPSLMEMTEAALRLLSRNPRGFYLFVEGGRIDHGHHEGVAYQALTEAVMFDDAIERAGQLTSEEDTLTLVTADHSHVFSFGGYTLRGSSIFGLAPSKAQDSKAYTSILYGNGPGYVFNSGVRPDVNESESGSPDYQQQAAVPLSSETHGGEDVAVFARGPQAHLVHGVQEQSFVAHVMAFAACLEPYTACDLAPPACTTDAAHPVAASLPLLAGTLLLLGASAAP
structure (smiles),measurement,value
COC(=O)Cn1cc(/C=C2\C(=O)NC(=O)N(c3ccccc3)C2=O)c2ccccc21,inhibition,33.9% (active)

# — PubChem BioAssay AID434927 (Sanford-Burnham Center for Chemical Genomics, 2010)
